Structures are written as SMILES.

Torsin-1A (Homo sapiens), sequence (O14656 whole entry, looked up): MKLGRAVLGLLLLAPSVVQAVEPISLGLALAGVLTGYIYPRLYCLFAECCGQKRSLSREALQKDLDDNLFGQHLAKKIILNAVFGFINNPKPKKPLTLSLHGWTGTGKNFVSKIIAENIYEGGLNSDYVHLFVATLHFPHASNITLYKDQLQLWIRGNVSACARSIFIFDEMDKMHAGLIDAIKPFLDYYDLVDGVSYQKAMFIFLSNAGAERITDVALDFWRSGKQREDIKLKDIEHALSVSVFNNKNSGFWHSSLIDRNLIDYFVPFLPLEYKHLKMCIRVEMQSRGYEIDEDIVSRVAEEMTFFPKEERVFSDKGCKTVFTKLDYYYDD

The first assay has as its target Torsin-1A (Homo sapiens) (UniProt O14656). Put plainly: TOR1A wild-type binding on microarray – cell lysate, small-molecule microarray, lysate, 635/667 nm, primary screen (AID 1149). The settings on record: COS7 hTOR1A-WT lysate, 635 nm fluorescence, higher = more signal.
Regarding `Cc1cc(C)c(C(O)C2C=CC3C(=O)NC(=O)C3N2Nc2ccccn2)c(C)c1` (centres undefined), the composite z-score was -0.145.
On the same count and under the same terms, as for `C=C[C@@H](C)[C@@H](OC(=O)Nc1ccc(OC)cc1)c1ccc(O)c2ccccc12`, the figure is 0.15.
`[N-]=[N+]=NCc1ccccc1[C@H]1OC(c2ccc(OCCCO)cc2)=N[C@@]1(Cc1ccccc1)C(=O)NCC(O)CO` (some centres undefined) came in with a composite z-score of 0.379.
Consider `C=CC[C@]1(C(=O)O)N=C(c2ccc(OCCCO)cc2)O[C@H]1c1ccccc1CN=[N+]=[N-]`, for which the composite z-score was 0.0499.
The same measure, in the same setting: as for `NC(=O)[C@@]1(CCS(=O)(=O)c2ccccc2)N=C(c2ccc(OCCCO)cc2)O[C@H]1c1ccccc1`, the figure is 0.699.
In turn, `C=C(CCCC)/C(=C/C[C@H](OC(C)=O)c1ccc(CO)o1)c1cc(C(=O)OC)ccc1OC` registered a composite z-score of 0.206.
Still for that read-out and setting: as for `O=C1O[C@@H](c2ccccc2)[C@@H](c2ccccc2)N2[C@@H](c3ccc(O)cc3)[C@]3(C(=O)Nc4ccccc43)[C@@H](C(=O)NC[C@H](O)c3ccccc3)[C@H]12`, the figure is -1.

The next assay shares this target. Put plainly: torsin A mutant lysate binding on microarrays – cell lysate, small-molecule microarray, COS7 lysate, 635/667 nm fluorescence, primary screen (AID 1150).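 Note: score pools 667 nm emission and signal to noise measuring lysate protein binding.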 The settings on record: COS7 hTOR1A mutant lysate, 635 nm fluorescence, higher = more signal.
Take `O=C1O[C@H](c2ccccc2)[C@H](c2ccccc2)N2[C@H]1[C@@H](C(=O)NC[C@H](O)c1ccccc1)[C@]1(C(=O)Nc3ccc(C#CC4(O)CCCCCC4)cc31)[C@H]2c1ccccc1OCCO`: the composite z-score was determined as 1.08.
`O=C1OCCC=C[C@H]2OC34C=CCN(c5ccc6ccccc6c5)C(=O)[C@H]3N(CCCCCCO)C(=O)[C@@H]4C12` (some centres undefined) showed a composite z-score of 2.75.
`COC(=O)C(CC#Cc1ccc2c(c1)[C@]1(C(=O)N2)[C@H](C(=O)N2CCCCCCC2)[C@H]2C(=O)O[C@H](c3ccccc3)[C@H](c3ccccc3)N2[C@@H]1c1ccccc1OCCO)C(=O)OC` registered a composite z-score of 3.73.
As to `[N-]=[N+]=Nc1ccccc1[C@@H]1OC(c2ccc(OCCCO)cc2)=N[C@]1(CCS(=O)(=O)c1ccccc1)C(=O)N1CCCCC1`, the composite z-score was 0.736.
In turn, `CCOC(=O)C[C@H]1[C@H](OC(=O)c2cc3ccccc3oc2=O)[C@@H](NC(=O)c2ccc3ccccc3c2)c2cc(OCCCO)ccc2N1C(=O)c1ccccc1` gave a composite z-score of 1.11.
On the same count and under the same terms, as for `COCCOC(=O)N1C(=O)[C@@]2(c3cc(C#CCCO)ccc31)[C@H](c1ccc(O)cc1)N1[C@H](c3ccccc3)[C@H](c3ccccc3)OC(=O)[C@H]1[C@@H]2C(=O)N1CCCCCCC1`, the figure is 0.667; as for `O=[N+]([O-])c1ccc(C[n+]2ccc(CCCO)cc2)o1`, 0.263; as for `COCCn1c(C(=O)N2CCCC2)cc2c1C[C@H]1CN(C(=O)c3ccccc3)[C@@](Cc3ccc(OC)cc3)(C(=O)OC)[C@@H]21`, 1.29.
As to `O=C1c2ccccc2[C@](Cc2ccccc2I)(C(=O)O)[C@H](c2ccc(CO)cc2)N1Cc1ccccc1C(F)(F)F`, the composite z-score was -0.203.
`COc1ccc(C#Cc2ccc3c(c2)[C@]2(C(=O)N3)[C@H](C(=O)N3CCN(c4ncccn4)CC3)[C@H]3C(=O)O[C@H](c4ccccc4)[C@H](c4ccccc4)N3[C@@H]2c2ccc(O)cc2)cc1`: the composite z-score was 0.231.
With `Oc1ccc2cc[n+](Cc3cccc(OC(F)(F)F)c3)cc2c1`, the composite z-score is -0.527.
As for `O=C1[C@H]2C=C(Br)[C@H](C[C@@H]2OCCOCCO)[C@@]12CO2`, the composite z-score is -0.385.
For the compound `CC(c1ccccc1)C(O)C1C=CC2C(=O)N(Cc3ccccc3)C(=O)C2N1n1cnnc1` (centres undefined), the composite z-score amounted to 0.358.
In the case of `COCCCNC(=O)[C@@]1(C)c2ccccc2C(=O)N(Cc2ccccc2)[C@H]1c1ccc(CO)cc1`, the composite z-score is 2.16.
Compound `NC(=O)NCC#Cc1ccc2c(c1)[C@]1(C(=O)N2)[C@H](c2ccc(O)cc2)N2[C@H](c3ccccc3)[C@H](c3ccccc3)OC(=O)[C@H]2[C@@H]1C(=O)N1CCN(c2ncccn2)CC1` yielded a composite z-score of 0.412.
For `C=C[C@H](C)[C@H](OC(=O)Nc1ccc(OC)cc1)c1ccc(O)c2ccccc12`, the composite z-score turned out to be 0.16.
On the same count and under the same terms, as for `COCC1C2CC[C@H]3C(OCc4ccc(F)cc4C(F)(F)F)OC[C@]4(C)[C@H]3C2=C(CN4C(=O)OC(C)(C)C)[C@H](C)C1COC` (some centres undefined), the figure is 1.35; as for `C=CCN1C(=O)[C@]2(Cc3ccccc31)N=C(c1ccc(OCCCO)cc1)O[C@@H]2c1ccccc1`, 0.512; as for `[N-]=[N+]=NCc1ccccc1[C@@H]1OC(c2ccc(OCCCO)cc2)=N[C@]1(Cc1ccccc1)C(=O)O`, 0.786.
For the compound `O=C(NCCN1CCOCC1)[C@@H]1c2ccccc2C(=O)N(Cc2cc(F)cc(C(F)(F)F)c2)[C@H]1c1ccc(CO)cc1`, the composite z-score was determined as 0.165.
The same measure, in the same setting: as for `O=c1cccc(-c2ccccc2)o1`, the figure is 0.274; as for `O=C1O[C@@H](c2ccccc2)[C@@H](c2ccccc2)N2[C@@H](c3ccc(O)cc3)[C@]3(C(=O)Nc4ccccc43)[C@@H](C(=O)N3CCCCCCC3)[C@H]12`, 1.8.

Source of the values: PubChem BioAssay.
